Our source for the outcome, Potency and max response values is PubChem BioAssay (NCATS).

Assay [1] in a line: Viability counterscreen for agonist of constitutive androstane receptor (CAR) against the NCATS DSHEA and TCM libraries (AID 1794838). Further: 0% is about no effect. In a few lines: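 HepG2-CYP2B6-hCAR cells (2,500/well) attached 5 h, then got compounds plus 0.75 uM PK11195 final. After 24 h at 37C, viability read by CellTiter-Fluor fluorescence (Ex/Em 405/540 nm).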
A general note: Counterscreens check selectivity or assay interference.

Assay [2] is described as follows: HepG2 viability counterscreen (readout 2: ATP content) against the NCATS DSHEA and TCM libraries (AID 1794840).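 Further: HepG2 cells exposed to substances for about 24 h; 0% is about no effect.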 Put shortly:
(§1)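 HepG2 cells (1,000 cells/well) attached ~4 h, then treated ~24 h at 37C with substances. Protease activity read by GF-AFC (25 uM final, 30 min, Ex/Em 380/510 nm); ATP content then by CellTiter-Glo luminescence.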

A short description of assay [3]: HepG2 viability counterscreen (readout 1: protease activity) against the NCATS DSHEA and TCM libraries (AID 1794841).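 Further: cells exposed to compounds for about 24 h before the protease read; 0% is about no effect.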 In a few lines: as §1
The target in assay [4] is Cytochrome P450 3A4 (Homo sapiens) (UniProt P08684). Description: qHTS for inhibitors of CYP3A4 against the NCATS DSHEA and TCM libraries (AID 1919971).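 Further: on the % scale 0 is the no-effect control and ±100 the full control effect; inhibition lowers luminescence from luciferin made by CYP3A4.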 Put shortly:
(§2)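 Read-out is luminescence after P450-Glo detection (30 min, RT). Before that: 15 min compound–enzyme preincubation, then 30-45 min reaction with 1x NADPH regeneration solution, substrate concentration isoform-specific.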

In assay [5] the target is Cytochrome P450 2D6 (Homo sapiens) (UniProt P10635). Description: qHTS for inhibitors of CYP2D6 against the NCATS DSHEA and TCM libraries (AID 1919972). Further: on the % scale 0 is the no-effect control and ±100 the full control effect. Put shortly: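 Luminescent P450-Glo read-out of CYP2D6 turnover of a luciferin substrate after NADPH-driven reaction of 30-45 min at room temperature. Compounds were first preincubated 15 min with enzyme at titrated concentrations; quinidine was the intraplate control.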
(Quantitative high-throughput screening tests each substance at several concentrations.)

For assay [6], the target named is Cytochrome P450 2C9 (Homo sapiens) (UniProt P11712). Description: qHTS for inhibitors of CYP2C9 against the NCATS DSHEA and TCM libraries (AID 1919973). Further: potency means the concentration at half of the fitted maximal effect. Put shortly:
as §2

Assay [7] deals with Cytochrome P450 1A2 (Homo sapiens) (UniProt P05177). Description: qHTS for inhibitors of CYPIA2 against the NCATS DSHEA and TCM libraries (AID 1919976). Further: potency means the concentration at half of the fitted maximal effect. In a few lines:
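CYP1A2 + luciferin substrate, 100 mM KPO4-type buffer; cmpd 15 min RT; 1x NADPH regen, 30-45 min RT dark; detection reagent 30 min RT; luminescence. Minus-enzyme wells as background; furafylline intraplate control.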

The nature of assay [8]: qHTS Counterscreen for compound interference against the NCATS DSHEA and TCM libraries (AID 1919978). Further: % of control where 0% means no effect. The conditions noted are these: firefly luciferase detection reagent interference, luminescence. In a few lines:
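D-luciferin (1 uM final) or 100 mM potassium phosphate buffer alone was preincubated 15 min at RT with compounds (19.5 nM to 39.8 uM final). Luciferin detection reagent was then added and luminescence read after 30 min at RT.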

Assay [9] is described as follows: Dual reporter qHTS for agonist of Pregnane X Receptor (hPXR) against the NCATS DSHEA and TCM libraries: Fluorescence readout (AID 1920058). Further: 0% is about no effect. Put shortly:
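HepG2 hPXR-Luc, 2000 cells/well, 5 h attach; cpds ~24 h, 37 °C/5% CO2; CellTiter-Fluor 1 h; fluor. Ex/Em 405/540 nm = viability.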

Assay [10] deals with Nuclear receptor subfamily 1 group I member 2 (Homo sapiens) (UniProt O75469). Description: Dual reporter qHTS for agonist of Pregnane X Receptor (hPXR) against the NCATS DSHEA and TCM libraries: Luminescence readout (AID 1920059). Further: potency means the concentration at half of the fitted maximal effect. In a few lines:
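Luminescent PXR reporter read (ONE-Glo) after a CellTiter-Fluor viability read, following 24 h, 37C treatment of HepG2 cells stably carrying hPXR-Luc.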

For assay [11] the target is unchanged. Description: Dual reporter qHTS for antagonist of Pregnane X Receptor (hPXR) against the NCATS DSHEA and TCM libraries: Luminescence Readout (AID 1920060).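 Further: HepG2 cells carrying hPXR luciferase reporter stimulated with rifampicin at 2 µM; 0% is about no effect.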 In a few lines: (§3)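 In antagonist mode, 2 uM rifampicin was added to hPXR-Luc HepG2 cells alongside test substances, incubated 24 h at 37 C; luminescence gave reporter activity, and CellTiter-Fluor fluorescence (405/540 nm) gave viability.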

The target of assay [12] is Mitogen-activated protein kinase 10 (Mus musculus) (UniProt Q61831). Description: JNK3 AlphaScreen Assay (AID 530; active means well fitted curve in either direction with a large enough effect, not every such curve was filed as active;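 further: kinase came from lysate of stimulated human HepG2 cells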; further: potency means the concentration at half of the fitted maximal effect). Put shortly:
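Compound titrations were preincubated 15 minutes at room temperature with substrate, antibody and pre-activated JNK3-containing HepG2 lysate. Reactions were started with 10 uM ATP and stopped with EDTA-containing bead buffer for AlphaScreen detection.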
(In general: In Alpha technology, singlet oxygen from a donor bead excites a nearby acceptor bead.)

Assay [13] is described as follows: Dual reporter qHTS for antagonist of Pregnane X Receptor (hPXR) against the NCATS DSHEA and TCM libraries: Fluorescence Readout (AID 1920061). Further: 0% is about no effect. In a few lines: as §3
For assay [14], the target named is Glucocorticoid receptor (Homo sapiens) (UniProt P04150). Nature of the assay: GR-GFP Redistribution (AID 450;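 active means compounds whose dose series gives a full or clear partial fitted curve of increased nuclear translocation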; further: potency means the concentration at half of the fitted maximal effect). The settings on record: U2OS GR-GFP nuclear translocation, laser cytometry, 2 h.
The target of assay [15] is Nuclear receptor subfamily 1 group I member 3 (Homo sapiens) (UniProt Q14994). Description: Primary qHTS for agonist of constitutive androstane receptor (CAR) against the NCATS DSHEA and TCM libraries (AID 1794839). Further: potency means the concentration at half of the fitted maximal effect. Put shortly:
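HepG2-CYP2B6-hCAR cells (2,500/well) were attached for 5 h, then treated for 24 h at 37 °C with compounds plus 0.75 µM PK11195. Luciferase luminescence (ONE-Glo) was read, with CellTiter-Fluor viability (Ex/Em 405/540 nm).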

Assay [16] in a line: KB-3-1 P-gp reporter qHTS against the NCATS DSHEA and TCM libraries (AID 1919975). Further: 0% is about no effect. Put shortly: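 Parental KB-3-1 human cervical adenocarcinoma cells (500 cells/well, DMEM + 10% FBS) were treated with substances for ~72 h at 37C; viability was read by CellTiter-Glo luminescence.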
Assay [17] in a line: Viability counterscreen for antagonist of constitutive androstane receptor (CAR) against the NCATS DSHEA and TCM libraries (AID 1794837).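 Further: compound exposure lasted 24 h before viability reading; 0% is about no effect.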 In a few lines:
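HepG2-CYP2B6-hCAR cells (2,500/well) were allowed to attach for 5 h, then exposed to compounds with 48 uM CITCO for 24 h at 37C. Viability was read by CellTiter-Fluor fluorescence after 1 h.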

Values without a mark were called inactive. Records with an inconclusive call do not appear. The source made the active and inactive calls. Unless noted, the call rests on the fitted dose curve; in most records, active means well fitted curve in the direction sought with a large enough effect; inconclusive means small, poorly fitted or top-dose-only effect, or another doubt; inactive means no such curve, though single readings can be large; an effect the other way counts as inactive or inconclusive.

Chain of Cytochrome P450 3A4 (Homo sapiens) (P08684 whole entry, looked up, canonical isoform): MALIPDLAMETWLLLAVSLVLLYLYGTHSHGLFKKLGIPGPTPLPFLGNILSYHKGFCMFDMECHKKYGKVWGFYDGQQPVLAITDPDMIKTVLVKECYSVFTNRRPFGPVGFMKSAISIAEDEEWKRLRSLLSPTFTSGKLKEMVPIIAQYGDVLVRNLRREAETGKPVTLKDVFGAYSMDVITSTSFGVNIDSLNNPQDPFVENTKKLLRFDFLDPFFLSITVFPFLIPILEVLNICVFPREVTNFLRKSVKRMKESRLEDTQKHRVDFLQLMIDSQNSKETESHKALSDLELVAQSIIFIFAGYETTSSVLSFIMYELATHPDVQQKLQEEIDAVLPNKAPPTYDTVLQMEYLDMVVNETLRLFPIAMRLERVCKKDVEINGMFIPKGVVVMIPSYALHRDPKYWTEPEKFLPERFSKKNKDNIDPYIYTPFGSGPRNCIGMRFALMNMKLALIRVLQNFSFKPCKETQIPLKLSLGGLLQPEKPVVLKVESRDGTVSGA
Chain of Nuclear receptor subfamily 1 group I member 3 (Homo sapiens) (Q14994 whole entry, looked up): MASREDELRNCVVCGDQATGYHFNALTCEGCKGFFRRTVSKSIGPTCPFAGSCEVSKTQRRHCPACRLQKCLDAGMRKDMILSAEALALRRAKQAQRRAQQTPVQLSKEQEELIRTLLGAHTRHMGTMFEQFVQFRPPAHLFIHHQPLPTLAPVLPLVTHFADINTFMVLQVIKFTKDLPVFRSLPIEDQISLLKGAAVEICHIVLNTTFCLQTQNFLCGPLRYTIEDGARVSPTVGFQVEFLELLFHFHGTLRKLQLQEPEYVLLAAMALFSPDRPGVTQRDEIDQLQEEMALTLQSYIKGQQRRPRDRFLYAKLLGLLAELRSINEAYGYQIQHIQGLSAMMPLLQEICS
Chain of Cytochrome P450 2D6 (Homo sapiens) (P10635 whole entry, looked up): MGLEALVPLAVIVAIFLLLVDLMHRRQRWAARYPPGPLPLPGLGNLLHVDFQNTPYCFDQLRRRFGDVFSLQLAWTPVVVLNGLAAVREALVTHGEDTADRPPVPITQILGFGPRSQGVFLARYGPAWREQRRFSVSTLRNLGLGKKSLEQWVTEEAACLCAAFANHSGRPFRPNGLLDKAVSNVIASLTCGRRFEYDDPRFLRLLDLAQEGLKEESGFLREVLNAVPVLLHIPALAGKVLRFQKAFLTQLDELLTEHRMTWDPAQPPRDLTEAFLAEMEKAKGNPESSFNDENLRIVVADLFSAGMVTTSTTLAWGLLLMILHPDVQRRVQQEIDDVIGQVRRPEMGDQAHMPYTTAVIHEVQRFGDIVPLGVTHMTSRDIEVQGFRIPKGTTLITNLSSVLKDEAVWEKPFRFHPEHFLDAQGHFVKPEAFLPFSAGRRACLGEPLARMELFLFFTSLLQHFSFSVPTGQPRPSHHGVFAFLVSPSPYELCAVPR
Chain of Cytochrome P450 1A2 (Homo sapiens) (P05177 whole entry, looked up): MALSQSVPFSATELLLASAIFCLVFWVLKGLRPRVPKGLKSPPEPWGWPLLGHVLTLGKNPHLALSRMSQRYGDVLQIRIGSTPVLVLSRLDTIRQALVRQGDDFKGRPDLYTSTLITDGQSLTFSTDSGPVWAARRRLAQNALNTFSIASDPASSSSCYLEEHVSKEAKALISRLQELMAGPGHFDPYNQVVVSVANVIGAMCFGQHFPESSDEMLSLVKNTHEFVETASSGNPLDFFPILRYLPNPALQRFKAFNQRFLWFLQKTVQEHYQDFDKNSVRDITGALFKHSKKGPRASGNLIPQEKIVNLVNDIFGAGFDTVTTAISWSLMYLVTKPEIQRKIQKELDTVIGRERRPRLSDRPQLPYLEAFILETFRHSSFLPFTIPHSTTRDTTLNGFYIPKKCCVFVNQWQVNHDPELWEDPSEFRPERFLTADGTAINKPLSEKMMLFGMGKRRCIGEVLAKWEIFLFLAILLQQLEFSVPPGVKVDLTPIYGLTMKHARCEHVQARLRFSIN
Chain of Nuclear receptor subfamily 1 group I member 2 (Homo sapiens) (O75469 whole entry, looked up): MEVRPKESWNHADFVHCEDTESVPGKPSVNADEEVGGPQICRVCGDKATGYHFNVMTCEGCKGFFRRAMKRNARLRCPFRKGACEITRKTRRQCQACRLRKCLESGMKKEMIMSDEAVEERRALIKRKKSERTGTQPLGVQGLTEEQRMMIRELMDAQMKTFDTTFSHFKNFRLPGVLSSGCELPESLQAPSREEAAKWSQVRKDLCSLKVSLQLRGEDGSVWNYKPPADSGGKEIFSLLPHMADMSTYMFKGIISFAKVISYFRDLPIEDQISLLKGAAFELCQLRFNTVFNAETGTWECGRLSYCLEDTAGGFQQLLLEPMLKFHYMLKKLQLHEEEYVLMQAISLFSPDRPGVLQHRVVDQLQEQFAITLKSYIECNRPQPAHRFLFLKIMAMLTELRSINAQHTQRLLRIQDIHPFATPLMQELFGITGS
Chain of Cytochrome P450 2C9 (Homo sapiens) (P11712 whole entry, looked up): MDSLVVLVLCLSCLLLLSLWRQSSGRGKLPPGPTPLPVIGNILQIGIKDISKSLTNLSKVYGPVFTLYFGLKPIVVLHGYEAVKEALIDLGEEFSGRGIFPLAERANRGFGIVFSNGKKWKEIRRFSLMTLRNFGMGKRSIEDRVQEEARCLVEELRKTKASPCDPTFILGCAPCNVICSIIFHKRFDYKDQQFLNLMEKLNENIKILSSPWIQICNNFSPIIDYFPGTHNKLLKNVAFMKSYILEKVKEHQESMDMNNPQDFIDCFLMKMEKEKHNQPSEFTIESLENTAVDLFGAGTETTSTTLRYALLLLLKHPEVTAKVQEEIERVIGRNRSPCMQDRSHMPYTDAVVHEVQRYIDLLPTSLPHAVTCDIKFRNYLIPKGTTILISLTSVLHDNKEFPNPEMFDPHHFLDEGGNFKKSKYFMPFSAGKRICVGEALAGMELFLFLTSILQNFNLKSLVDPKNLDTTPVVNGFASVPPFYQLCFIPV
Chain of Glucocorticoid receptor (Homo sapiens) (P04150 whole entry, looked up): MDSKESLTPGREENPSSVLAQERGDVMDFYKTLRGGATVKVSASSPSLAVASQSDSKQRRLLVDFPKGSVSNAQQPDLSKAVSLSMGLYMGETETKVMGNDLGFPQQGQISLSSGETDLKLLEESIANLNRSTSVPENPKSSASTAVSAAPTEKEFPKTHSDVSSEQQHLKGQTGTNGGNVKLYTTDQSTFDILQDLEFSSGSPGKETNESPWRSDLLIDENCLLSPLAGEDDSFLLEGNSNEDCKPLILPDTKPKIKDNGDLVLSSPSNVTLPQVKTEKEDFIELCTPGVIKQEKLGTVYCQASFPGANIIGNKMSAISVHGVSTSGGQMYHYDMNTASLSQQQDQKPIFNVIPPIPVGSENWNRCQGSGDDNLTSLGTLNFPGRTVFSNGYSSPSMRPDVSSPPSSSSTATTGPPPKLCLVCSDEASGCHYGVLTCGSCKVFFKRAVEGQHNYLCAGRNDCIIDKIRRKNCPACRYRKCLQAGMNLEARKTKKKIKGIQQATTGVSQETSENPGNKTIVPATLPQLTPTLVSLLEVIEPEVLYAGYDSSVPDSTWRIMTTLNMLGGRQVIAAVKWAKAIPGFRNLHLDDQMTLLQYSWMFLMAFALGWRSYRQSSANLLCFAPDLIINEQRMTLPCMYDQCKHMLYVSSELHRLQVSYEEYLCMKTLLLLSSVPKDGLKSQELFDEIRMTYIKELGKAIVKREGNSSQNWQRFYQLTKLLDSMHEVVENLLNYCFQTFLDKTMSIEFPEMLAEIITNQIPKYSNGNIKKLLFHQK

Regarding `Cc1ccc(O)c(O)c1`, the result in [1], in assay [2], in assay [3], in assay [9] and in assay [11] was inactive. In addition, the Potency result in [4], in assay [5], in [6] and in assay [7] was “inactive” in each case. Moreover, the max response in [8] was -0.684%. Further, in assay [10], the Potency was 50.1 µM (active).
Regarding `CCCCCCCCCCCC(=O)O`, the Potency entry in assay [12], in assay [4], in assay [5] and in assay [10] was “inactive” throughout. In addition, the molecule was classed as inactive in assay [2], in assay [3], in assay [9], in [11] and in assay [13]. Besides, in assay [8], the max response was 3.72%.
Take `CC(=O)O[C@@H]1CC[C@@]2(C)[C@@H](CC[C@]3(C)[C@@H]2C(=O)C=C2[C@@H]4[C@@H](C)[C@H](C)CC[C@]4(C)CC[C@]23C)[C@@]1(C)C(=O)O`: the outcome in assay [1], in assay [2], in [3], in assay [9] and in assay [13] was inactive. The Potency entry in [5] and in assay [10] was “inactive” each time. The Potency in [6] is 14.1 µM (active). The max response in assay [8] is -0.124%.
For the molecule `O=c1cc(-c2ccc(O)c(O)c2)oc2cc(O[C@@H]3O[C@@H](CO)[C@@H](O)[C@@H](O)[C@H]3O)cc(O)c12`, the Potency in assay [14] was more than 46 µM; in assay [12], 7.94 µM (active); in assay [15], 28.2 µM (active); in assay [6] it was 3.98 µM (active); in assay [7] it was 3.98 µM (active). Moreover, the result in assay [1], in assay [2], in assay [3], in assay [16], in assay [9] and in assay [11] was inactive. Moreover, the Potency entry in assay [5] and in assay [10] was “inactive” each time. The max response in assay [8] was 0.762%.
As to `C[C@@H]1OC(O[C@H]2[C@H](O)[C@@H](O)[C@H](OC[C@H]3O[C@@H](OC(=O)[C@]45CCC(C)(C)C[C@@H]4C4=CCC6[C@@]7(C)CC[C@H](OC8OC[C@H](O)[C@H](O)[C@H]8OC8O[C@@H](C)[C@H](O)[C@@H](O)[C@H]8O)[C@@](C)(CO)C7CC[C@@]6(C)[C@]4(C)CC5)[C@H](O)[C@@H](O)[C@@H]3O)O[C@@H]2CO)[C@H](O)[C@H](O)[C@H]1O` (some centres not stated), the molecule was classed as inactive in assay [17], in assay [1], in assay [2], in assay [3], in assay [9] and in assay [11]. The molecule was classed as inactive in [13]. Also, the Potency result in assay [15], in assay [6], in assay [7] and in assay [10] was “inactive” throughout. Moreover, the max response in [8] is -2.4%.
Take `CC(C)(O)[C@@H]1CC[C@](C)([C@H]2[C@@H](O)C[C@@]3(C)[C@@H]4C[C@H](O)[C@H]5C(C)(C)[C@@H](O[C@@H]6OC[C@@H](O)[C@H](O)[C@H]6O[C@@H]6O[C@H](CO)[C@@H](O)[C@H](O)[C@H]6O)CC[C@@]56C[C@@]46CC[C@]23C)O1`: the molecule was classed as inactive in [17], in assay [1], in [2], in assay [3], in assay [16] and in [9]. Besides, the molecule was called inactive in [11] and in assay [13]. Further, the Potency result in [4], in assay [5], in assay [6], in [7] and in [10] was “inactive” in each case. Moreover, the max response in assay [8] was 4.11%.
Consider `CCCCCCCCC[C@@H](O)CC(=O)CCc1ccc(O)c(OC)c1`, for which the molecule was called inactive in assay [17], in [1], in [2], in assay [3], in [16] and in assay [9]. Besides, the molecule was called inactive in assay [11] and in assay [13]. Also, the Potency in [15] is 12.6 µM (active). In addition, the Potency entry in [5] is “inactive”. Also, the max response in [8] was 2.63%.
Turning to `CC(C)=CCC[C@](C)(O[C@@H]1O[C@H](CO)[C@@H](O)[C@H](O)[C@H]1O)[C@H]1CC[C@]2(C)[C@@H]1[C@H](O)C[C@@H]1[C@@]3(C)CC[C@H](O[C@@H]4O[C@H](CO)[C@@H](O)[C@H](O)[C@H]4O[C@@H]4O[C@H](CO)[C@@H](O)[C@H](O)[C@H]4O)C(C)(C)[C@@H]3CC[C@]12C`, the result in assay [17], in assay [1], in assay [2], in assay [3], in [9] and in [11] was inactive. For the same molecule, the molecule was called inactive in [13]. Moreover, the Potency result in assay [15], in assay [6] and in assay [10] was “inactive” throughout. Also, in assay [8], the max response is 4.23%.
